Activity calls are given as the source filed them. Rule as the data show it, unless noted: active = inhibition above about 80%; inactive = the rest.
What was measured:
[1] = sensitizers of A549 cells to miR-34 induction, primary screen, imaging, A549 dox-inducible miR-34, nuclei and caspase counts (AID 1347080;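 active = compounds whose cell count with miR-34 switched on is under 0.7 times the count with it off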); conditions: A549 miR-34 inducible, Hoechst nuclei count, 48 h
[2] = survival rescue of mitochondrial mutant cells in low glucose, primary screen, MELAS cybrids, Rieske KO mouse fibroblasts, CellTiter-Glo (AID 1508586;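 active = mean z-score across replicates of 1.96 or higher in either the MELAS or the Rieske mutant cell line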;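 also: z relative to plate mean and SD of compound and empty wells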)
[3] = LFS_MB_P medulloblastoma growth inhibition, cell-based, chromothripsis tumors, cisplatin or BGB combos (AID 1671449); conditions: LFS_MB_P medulloblastoma cells;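 also: cells exposed for 96 hours; 0% = vehicle DMSO and 100% = killing by high DMSO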
[4] = HDN33 neuroblastoma growth inhibition, cell-based, chromothripsis tumors, cisplatin or BGB combos (AID 1671450); conditions: HDN33 neuroblastoma cells, stronger effect = higher value;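 also: cells exposed to compound for four days; 0% = vehicle DMSO and 100% = cell killing by high DMSO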
[5] = ICB984 medulloblastoma cell growth inhibition, synergistic combos for chromothripsis tumors, cisplatin or BGB combos (AID 1671451; call rule not given here;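 also: cells exposed for 96 hours before readout; 0% = vehicle DMSO and 100% = killing by high DMSO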); conditions: ICB984 medulloblastoma cells, drug combinations, stronger effect = higher value
[6] = LFS_MB_1R medulloblastoma cell growth inhibition, synergistic combos for chromothripsis tumors, cisplatin or BGB combos (AID 1671452); conditions: LFS_MB_1R medulloblastoma cells, stronger effect = higher value;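 also: cells exposed for 96 hours before readout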
[7] = HTB85 osteosarcoma cell growth inhibition, synergistic combos for chromothripsis tumors, BGB or cisplatin IC20 combos (AID 1671453); conditions: HTB85 osteosarcoma cells, drug combinations, stronger effect = higher value;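 also: cells exposed for 96 hours before readout; 0% = vehicle DMSO and 100% = high DMSO killing control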
[8] = CRL2098 osteosarcoma cell growth inhibition, synergistic combos for chromothripsis tumors, BGB or cisplatin IC20 combos (AID 1671454); conditions: CRL2098 osteosarcoma cells, drug combinations, stronger effect = higher value;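 also: cells exposed for 96 h before readout; 0% = vehicle DMSO and 100% = killing by high DMSO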
[9] = HD-MB03 medulloblastoma cell growth inhibition, synergistic combos for chromothripsis tumors, BGB or cisplatin IC20 combos (AID 1671455; in the data active = inhibition above about 83%;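 also: 0% = vehicle DMSO and 100% = high DMSO as cytotoxic control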); conditions: HD-MB03 medulloblastoma cells, stronger effect = higher value
[10] = UWB1.289 ovarian carcinoma cell growth inhibition, synergistic combos for chromothripsis tumors, BGB or cisplatin combos (AID 1671456); conditions: UWB1.289 ovarian carcinoma cells, stronger effect = higher value;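 also: cells exposed to compound for four days; 0% = vehicle DMSO and 100% = killing by high DMSO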
[11] = LFS_MB_2R medulloblastoma cell growth inhibition, synergistic combos for chromothripsis tumors, cisplatin combos (AID 1671457); conditions: LFS_MB_2R medulloblastoma cells, stronger effect = higher value;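 also: cells exposed to compound for four days before readout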
[12] = MDA-MB-436 breast carcinoma cell growth inhibition, synergistic combos for chromothripsis tumors, BGB or cisplatin combos (AID 1671458; call rule not given here;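 also: cells exposed for 96 hours; 0% = vehicle DMSO and 100% = killing by high DMSO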); conditions: MDA-MB-436 breast carcinoma growth inhibition, drug combinations, stronger effect = higher value
[13] = UWB1.289_BRCA1 ovarian cancer growth, cell-based, BGB or cisplatin combinations (AID 1671459); conditions: UWB1.289 BRCA1 ovarian carcinoma, drug combinations, stronger effect = higher value
[14] = human astrocyte viability loss, single and combined drugs, cytotoxicity control for chromothriptic childhood tumor combination screen, cell-based, BGB or cisplatin IC20 combos (AID 1671460); conditions: Human astrocytes, drug combinations, stronger effect = higher value;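 also: cells exposed to compounds for 96 hours before viability readout; 0% = vehicle and 100% = killing control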
[15] = growth inhibition of BT084 medulloblastoma cells, cell-based, ICGC_MB145, cisplatin and BGB IC40 combos (AID 1671461); conditions: drug combinations, stronger effect = higher value;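 also: cells exposed to drugs for 96 hours; 0% = vehicle DMSO and 100% = high DMSO full killing control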
[16] = growth inhibition of RCMB18 medulloblastoma cells, cell-based, cisplatin and BGB IC40 combos (AID 1671462); conditions: stronger effect = higher value;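 also: cells exposed to compound for four days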
[17] = growth inhibition of CRL1545 osteosarcoma cells, cell-based, cisplatin and BGB IC20 combos (AID 1671464); conditions: stronger effect = higher value;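 also: cells exposed to compound for 96 hours before readout; 0% = vehicle DMSO and 100% = high DMSO killing control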
[18] = stronger effect = lower value, cell number ratio, induced over uninduced
[19] = measured here: relative caspase fold change +Dox/-Dox
[20] = measured here: total cells with miR-34 induction, stronger effect = lower value
[21] = measured here: total cells without miR-34 induction
[22] = MELAS cybrid survival, CellTiter-Glo 48 h, stronger effect = higher value
[23] = Rieske KO mouse fibroblast survival, CellTiter-Glo 72 h
[24] = at 0.5 µM, stronger effect = higher value
[25] = measured here: combination with BGB IC20, at 0.005 µM
[26] = measured here: combination with BGB IC40, at 0.005 µM
[27] = measured here: combination with BGB IC40, at 0.05 µM
[28] = measured here: combination with cisplatin, at 0.5 µM, stronger effect = higher value
[29] = measured here: combination with cisplatin, at 5 µM, stronger effect = higher value
[30] = measured here: with BGB IC20 combination, at 0.5 µM
[31] = measured here: with cisplatin IC20 combination, at 0.5 µM
[32] = measured here: 5 uM single agent, at 5 µM
[33] = measured here: combination with cisplatin, at 0.5 µM
[34] = measured here: combination with cisplatin, at 5 µM
[35] = measured here: with BGB IC20, at 0.5 µM
[36] = measured here: with BGB IC20, at 5 µM
[37] = measured here: with cisplatin IC20, at 0.5 µM
[38] = measured here: with cisplatin IC20, at 5 µM
[39] = measured here: combination with BGB at IC20, at 0.5 µM
[40] = measured here: combination with cisplatin at IC20, at 0.5 µM
[41] = measured here: combo with BGB at IC20, at 0.5 µM
[42] = measured here: combo with cisplatin at IC20, at 0.5 µM
[43] = measured here: inhibition with BGB combination, at 0.05 µM
[44] = measured here: inhibition with cisplatin combination, at 0.05 µM
[45] = measured here: BGB combination, at 0.5 µM
[46] = measured here: BGB combination, at 5 µM
[47] = measured here: cisplatin combination, at 0.5 µM
[48] = measured here: cisplatin combination, at 5 µM
[49] = BGB combination, concentration series, at 5 µM
[50] = cisplatin combination, concentration series, at 5 µM
[51] = measured here: combo with BGB IC20, at 0.5 µM
[52] = measured here: combo with cisplatin IC20, at 0.5 µM
[53] = cisplatin combination, at 0.5 µM
[54] = measured here: BGB IC40 combination 0.05 uM, at 0.05 µM
[55] = measured here: BGB IC40 combination, at 0.05 µM

Nc1ncn(C2OC(CO)C(O)C2O)c(=O)n1 (stereo not drawn)
fold change [1, 18]: 0.707 (inactive) | fold change [1, 19]: 0.203 | cell count [1, 20]: 2140 | cell count [1, 21]: 3020 | z-score [2, 22]: -0.256 (inactive) | z-score [2, 23]: 0.025 | inhibition [3, 24]: -5.82% (inactive) | inhibition [3, 25]: 12.2% | inhibition [3, 26]: 6.88% | inhibition [3, 27]: -0.515% | inhibition [3, 28]: -8.35% | inhibition [3, 29]: 15.6% | inhibition ([4]; BGB combo, at 5 µM): 35.3% | inhibition ([4]; at 0.5 µM): 3.8% (inactive) | inhibition ([4]; cisplatin combo, at 5 µM): 38.5% | inhibition [4, 30]: -3.13% | inhibition [4, 31]: 6.68% | inhibition ([4]; single agent, at 5 µM): 47.8% | inhibition ([5]; BGB IC20 combo, at 0.005 µM): 3.99% | inhibition ([5]; BGB IC40 combo, at 0.005 µM): -4.47% | inhibition ([5]; BGB IC40 combo, at 0.05 µM): 64.1% | inhibition ([5]; at 0.5 µM): -14.1% (inactive) | inhibition ([5]; cisplatin combo, at 0.05 µM): 62.8% | inhibition ([5]; cisplatin combo, at 0.5 µM): -8.65% | inhibition ([5]; cisplatin combo, at 5 µM): -9.29% | inhibition [5, 32]: -4.38% | inhibition ([6]; at 0.5 µM): 1.69% (inactive) | inhibition [6, 27]: -18.7% | inhibition [6, 33]: -16% | inhibition [6, 34]: -12% | inhibition ([7]; at 0.5 µM): -6.96% (inactive) | inhibition [7, 35]: -12.6% | inhibition [7, 36]: 18.2% | inhibition [7, 37]: -13.1% | inhibition [7, 38]: 4.48% | inhibition ([7]; single agent, at 5 µM): 30.1% | inhibition ([8]; at 0.5 µM): -21% (inactive) | inhibition [8, 39]: -8.95% | inhibition [8, 40]: -58.6% | inhibition ([9]; at 0.5 µM): 2.06% (inactive) | inhibition [9, 41]: 4.05% | inhibition [9, 42]: 0.735% | inhibition ([10]; at 0.5 µM): 18.4% (inactive) | inhibition [10, 43]: 8.02% | inhibition [10, 44]: -5.92% | inhibition ([11]; at 0.5 µM): -0.31% (inactive) | inhibition [11, 33]: -2.9% | inhibition [11, 34]: 21.8% | inhibition ([12]; at 0.5 µM): 12.3% (inactive) | inhibition [12, 45]: 18% | inhibition [12, 46]: 23.9% | inhibition [12, 47]: 0.452% | inhibition [12, 48]: 23.8% | inhibition [13, 49]: 63.4% | inhibition ([13]; at 0.5 µM): 20.7% (inactive) | inhibition [13, 50]: 51% | inhibition ([14]; at 0.5 µM): 13.2% (inactive) | inhibition [14, 51]: 17.7% | inhibition [14, 52]: 11.2% | inhibition ([15]; at 0.5 µM): 10.9% (inactive) | inhibition [15, 53]: -8.96% | inhibition ([15]; cisplatin combination, at 5 µM): 53.9% | inhibition [15, 54]: 30.7% | inhibition ([15]; single agent, at 5 µM): 8.5% | inhibition ([16]; at 0.5 µM): 6.45% (inactive) | inhibition ([16]; cisplatin combo, at 5 µM): 53.3% | inhibition [16, 55]: -6.06% | inhibition [16, 33]: 6.83% | inhibition ([16]; single agent, at 5 µM): 41.5% | inhibition ([17]; at 0.5 µM): 0.69% (inactive) | inhibition [17, 30]: 16.1% | inhibition [17, 31]: -8.76% | inhibition ([17]; single agent, at 0.05 µM): -10.6% | inhibition ([17]; single agent, at 5 µM): 9.69%

Cc1cc(C)c(Nc2ccnc(Nc3ccc(C#N)cc3)n2)c(C)c1
fold change [1, 18]: 0.923 (inactive) | fold change [1, 19]: 0.624 | cell count [1, 20]: 2390 | cell count [1, 21]: 2590 | z-score [2, 22]: 0.0317 (inactive) | z-score [2, 23]: 0.105 | inhibition [3, 24]: -1.98% (inactive) | inhibition [3, 25]: -30.5% | inhibition [3, 26]: -59.6% | inhibition [3, 27]: -34.5% | inhibition [3, 28]: -3.17% | inhibition [3, 29]: -40.8% | inhibition ([4]; BGB combo, at 5 µM): 15.1% | inhibition ([4]; at 0.5 µM): 0.3% (inactive) | inhibition ([4]; cisplatin combo, at 5 µM): 3.99% | inhibition [4, 30]: -2.53% | inhibition [4, 31]: 7.83% | inhibition ([4]; single agent, at 5 µM): 42.2% | inhibition ([5]; BGB IC20 combo, at 0.005 µM): -14.3% | inhibition ([5]; BGB IC40 combo, at 0.005 µM): -27.4% | inhibition ([5]; BGB IC40 combo, at 0.05 µM): -8.56% | inhibition ([5]; at 0.5 µM): -22.9% (inactive) | inhibition ([5]; cisplatin combo, at 0.05 µM): -14.1% | inhibition ([5]; cisplatin combo, at 0.5 µM): -41.4% | inhibition ([5]; cisplatin combo, at 5 µM): -46.6% | inhibition [5, 32]: -22% | inhibition ([6]; at 0.5 µM): -25.5% (inactive) | inhibition [6, 27]: -43.1% | inhibition [6, 33]: -56.3% | inhibition [6, 34]: -12.2% | inhibition ([7]; at 0.5 µM): -1.97% (inactive) | inhibition [7, 35]: 4.79% | inhibition [7, 36]: 40.8% | inhibition [7, 37]: -20.5% | inhibition [7, 38]: 9.74% | inhibition ([7]; single agent, at 5 µM): 50.9% | inhibition ([8]; at 0.5 µM): -8.33% (inactive) | inhibition [8, 39]: -39% | inhibition [8, 40]: 10.4% | inhibition ([9]; at 0.5 µM): -17.9% (inactive) | inhibition [9, 41]: -21.5% | inhibition [9, 42]: -28.7% | inhibition ([10]; at 0.5 µM): -2.26% (inactive) | inhibition [10, 43]: -10.8% | inhibition [10, 44]: -7.91% | inhibition ([11]; at 0.5 µM): -18.5% (inactive) | inhibition [11, 33]: -29.8% | inhibition [11, 34]: -25.8% | inhibition ([12]; at 0.5 µM): -14.9% (inactive) | inhibition [12, 45]: -9.41% | inhibition [12, 46]: 25.9% | inhibition [12, 47]: -36.7% | inhibition [12, 48]: 45.4% | inhibition [13, 49]: 69.3% | inhibition ([13]; at 0.5 µM): -2.68% (inactive) | inhibition [13, 50]: 45% | inhibition ([14]; at 0.5 µM): 11.9% (inactive) | inhibition [14, 51]: 11.7% | inhibition [14, 52]: 9.36% | inhibition ([15]; at 0.5 µM): 8.57% (inactive) | inhibition [15, 53]: -23.4% | inhibition ([15]; cisplatin combination, at 5 µM): -181% | inhibition [15, 54]: -32.7% | inhibition ([15]; single agent, at 5 µM): 2.56% | inhibition ([16]; at 0.5 µM): -10.9% (inactive) | inhibition ([16]; cisplatin combo, at 5 µM): -30.4% | inhibition [16, 55]: -21.8% | inhibition [16, 33]: -16.3% | inhibition ([16]; single agent, at 5 µM): 17.4% | inhibition ([17]; at 0.5 µM): 11.1% (inactive) | inhibition [17, 30]: -10.9% | inhibition [17, 31]: 20.9% | inhibition ([17]; single agent, at 0.05 µM): -17.9% | inhibition ([17]; single agent, at 5 µM): 56.2%

From PubChem BioAssay
